Test results from ChEMBL document CHEMBL4513216, “Probing the Open Global Health Chemical Diversity Library for Multistage-Active Starting Points for Next-Generation Antimalarials” (ACS Infect Dis, 2020).
Among all 68,000 compounds or so, about 2,700 (4%) showed an effect of 50% or more. The sample as a whole holds a higher share of strong results than the screen did.

test system: Plasmodium berghei; experiment: Screen against P. berghei liver stage (PbLuc), transformed with Luciferase, at 2uM; type: functional, HepG2; conditions: tested at 2 uM

SMILES | INHIBITION
O=C(Cn1cccn1)N(CCO)CCSc1ccc(Cl)cc1 | -5.53%
Cn1[nH]c(C2CC2)c(-c2ccc3c(c2)OCO3)c1=N | 58.6%
Fc1cccc(CN2CCC(c3n[nH]c4ncccc34)CC2)c1F | 12.36%
O=C(c1n[nH]c(=O)c2ccccc12)N1CCC(O)(CN2CCOCC2)C1 (stereo unspecified) | -28.4%
O=C(NCC1CC1)c1n[nH]c2c1CNCC2 | 5.69%
CNS(=O)(=O)CC(=O)N1CCC(c2cc3ccccc3[nH]2)CC1 | -46.85%
CC1CCN(CCNC(=O)c2cncnc2C(C)C)CC1 | 25.35%
c1cncc(CNCCc2cccs2)c1 | -10.44%
CN(Cc1cc(F)ccc1F)CC(C)(CO)CO | 50.59%
Cn1cc(CN2CCc3nc4sccc4c(=O)n3CC2)cn1 | 35.7%
Cc1cc(C(=O)N2CCC3(CC2)c2nc[nH]c2CCN3CC(C)C)no1 | 37.63%
CCCNC(=O)NCc1cccnc1OC | 56.12%
CC(O)CN(C)S(=O)(=O)c1ccc(C#N)cc1F (stereo unspecified) | 34.18%
CS(=O)(=O)Cc1nc(CN2CC=C(c3ccccc3)CC2)cs1 | -4.26%
COc1cccc2c1OCC(CNC(=O)Cc1cnccn1)C2 (stereo unspecified) | -20.89%
CCC(C)NC(=O)Nc1cccc(OCCCC#N)c1 (stereo unspecified) | 12.39%

SMILES | INHIBITION
Cc1ccccc1CN1CCN(Cc2nccn2C)CC1 | 20.28%
O=C(O)c1ccccc1CN1CCCC(Cc2ccn[nH]2)C1 (stereo unspecified) | 28.66%
CN(C)CCn1c([C@@H]2CCCO2)cc2cccnc21 | 47.82%
Cc1nn(C)c(Oc2ccccc2)c1CNC1CCOc2ccccc21 (stereo unspecified) | -15.64%
O=C(O)[C@]12CCCN(CC3CCOC3)C[C@H]1CN(c1ncccn1)C2 (stereo partly specified) | 13.16%
CC(C)c1ccc(-n2cc(O)c(C(=O)N3CCC(C(N)=O)CC3)n2)cc1 | -40.06%
O=C(N[C@@H]1CN(Cc2cccs2)[C@@H]2CCCO[C@@H]21)C1CC1 | 8.91%
O=C1NCCCC[C@@H]1Nc1ccc(-c2nc(C3CC3)no2)cn1 | 8.75%
O=C(NCCc1cc2nc(-c3ccncc3)ccn2n1)C1CCOCC1 | 9.9%
Cc1ccc(C(CNCc2cccn2C)N2CCOCC2)s1 (stereo unspecified) | -24.42%
O=C(O)c1cc(NS(=O)(=O)c2cccc(Cl)c2F)ccc1Cl | 36.65%
CN(Cc1ncnn1C)c1ccnc(Cc2ccccc2)n1 | 26.49%
O=C(NCCc1ccccc1)c1cn(CCNCc2cccnc2)nn1 | 53.12%
Cc1ncsc1C(=O)NC1CCN(Cc2ccc(C(F)(F)F)cc2)CC1 | 74.35%
Cc1nn(CCC(=O)NC2CCCOC2)c(C)c1C (stereo unspecified) | -3.15%
